Screening results from PubChem.
rCAG RNA binder = molecules binding r(CAG) RNA repeats | inhibition, % at 3 µM | r(CAG) RNA repeat, TO-PRO-1 dye displacement fluorescence | actives 1.3% (n = 370,000);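 active = inhibition above the plate cutoff, the mean of all test compounds on that plate plus 3 SD, cut at about 35% in these data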;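 note: 0% = DMSO alone and 100% = 100 µM mitoxantrone as full dye displacement; higher means more dye released from RNA so lower well fluorescence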
PRMT1 FP inh = PRMT1 (human) inhibition, primary screen; recombinant PRMT1, activity-based probe fluorescence polarization; AID 652257; actives 1.3% (n = 370,000); Q99873; inhibition, % at 2.79 µM;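 active = inhibition above about 21% made by adding two undisclosed values, limit read from the data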
Target sequence (Q99873 whole entry, looked up): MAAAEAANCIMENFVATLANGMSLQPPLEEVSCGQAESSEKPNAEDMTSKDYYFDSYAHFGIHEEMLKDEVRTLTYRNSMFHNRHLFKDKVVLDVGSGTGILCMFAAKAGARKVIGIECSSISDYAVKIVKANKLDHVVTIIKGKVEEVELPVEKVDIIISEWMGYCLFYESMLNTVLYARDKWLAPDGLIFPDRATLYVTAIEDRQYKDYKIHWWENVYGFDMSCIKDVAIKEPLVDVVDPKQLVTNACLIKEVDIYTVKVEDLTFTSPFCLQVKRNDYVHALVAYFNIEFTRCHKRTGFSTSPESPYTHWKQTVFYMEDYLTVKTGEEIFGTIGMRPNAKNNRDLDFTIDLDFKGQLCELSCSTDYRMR
ALR inh = inhibitors of human sulfhydryl oxidase ALR; P55789; purified ALR, DTT oxidation, H2O2 HRP-luminol luminescence; inhibition, % (test concentration not listed); actives 3.8% (n = 290,000);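 active = mean replicate inhibition above about 79%, with every replicate also reaching it, limit read from the data; inconclusive = only one of the two criteria met; inactive = mean below limit and not every replicate reaching it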
Target sequence (P55789 whole entry, looked up): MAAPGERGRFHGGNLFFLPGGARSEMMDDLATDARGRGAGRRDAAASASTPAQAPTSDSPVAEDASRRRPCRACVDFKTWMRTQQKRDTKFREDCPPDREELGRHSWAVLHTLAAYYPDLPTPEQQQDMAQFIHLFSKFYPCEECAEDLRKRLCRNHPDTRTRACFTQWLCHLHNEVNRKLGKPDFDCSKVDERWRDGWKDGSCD
ABHD5 PLIN5 PPI = blocks binding of human ABHD5 to perilipin-5; Q00G26+Q8WTS1; Split G. princeps luciferase complementation, luminescence, 4 h; inhibition, % at 4 µM; actives 0.78% (n = 360,000);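 active = inhibition above the mean inhibition across every tested compound plus 3 SD, cut at about 22% in these data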;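 note: 0% = DMSO only wells and the 100% control is not disclosed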
Rtt109 Vps75 = inhibitors of Candida albicans Rtt109/Vps75 histone acetyltransferase; Q5AAJ8; purified Rtt109/Vps75, ThioGlo CoA-SH fluorescence, 4 h; inhibition, % at 34.9 µM; actives 0.16% (n = 330,000); AID 540336;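 active = inhibition of at least 50% in every replicate; inconclusive = best replicate reaches 50% inhibition but some replicates fall short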
LANA-H2A inh = blocks KSHV LANA binding to histone H2A/H2B; cell-free LANA-H2A/H2B peptide, fluorescence polarization; actives 0.6% (n = 320,000); inhibition, % (test concentration not listed); Q9QR71; AID 2629; in the data active = inhibition mostly above about 10%, no sharp cut-off; inactive = mostly below about 6.7%
ABHD5-PLIN5 conf = confirmation of human ABHD5-PLIN5 interaction inhibitors. shares compounds with ABHD5 PLIN5 PPI. biochemical ABHD5-PLIN5 interaction, luminescence. inhibition, % at 4 µM. actives 67% (n = 2,200). AID 651612; in the data active = inhibition above about 23%;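 note: 0% = DMSO vehicle wells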
HNF4 counter = HNF4 split-luciferase signal hit, counter-screen; shares compounds with ABHD5 PLIN5 PPI; HNF4 dimerization, luminescence, biochemical; inhibition, % at 4 µM; actives 77% (n = 2,200); AID 651674;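 active = mean inhibition across replicate wells exceeding the computed hit threshold, cut at about 13% in these data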;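 note: light from luciferase halves that rejoin when HNF4 fusion proteins dimerize; 0% = DMSO only wells and the 100% control is not given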
rCAG bind conf = r(CAG) RNA repeat binding, confirmation; shares compounds with rCAG RNA binder; TO-PRO-1 dye displacement fluorescence; inhibition, % at 3 µM; actives 70% (n = 4,300); AID 652065;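 active = inhibition above a per-plate cutoff, the mean inhibition of sample wells plus 3 SD, cut at about 35% in these data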;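 note: loss of TO-PRO-1 fluorescence as compound displaces dye from 1x1 AA loop RNA; 0% = DMSO only wells and 100% = 100 µM mitoxantrone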
dCAG dye counter = DNA CAG dye complex inhibition counter-screen | d(CAG) DNA oligo TO-PRO-1 dye displacement, fluorescence | inhibition, % at 3 µM | actives 94% (n = 4,300) | shares compounds with rCAG RNA binder;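 active = inhibition above its plate's cutoff, the mean test-well inhibition plus 3 SD, cut at about 4.8% in these data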;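 note: 0% = DNA dye mix with DMSO and 100% = 100 µM mitoxantrone; hits displace the dye from DNA and so lower well fluorescence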
PRMT1 inh conf = confirmation of human PRMT1 inhibitors; actives 42% (n = 3,300); recombinant His-PRMT1, activity-based probe fluorescence polarization; shares compounds with PRMT1 FP inh; inhibition, % at 2.79 µM; AID 687036;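 active = mean inhibition across replicates above the hit cutoff derived for the earlier primary screen, cut at about 22% in these data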
Numbers without * were called inactive; ? = inconclusive; . = no result shown. Sampled rows, rich in hits. Any-hit rate of the full collection: about 5.9%.

SMILES	rCAG RNA binder	PRMT1 FP inh	ALR inh	ABHD5 PLIN5 PPI	Rtt109 Vps75	LANA-H2A inh	ABHD5-PLIN5 conf	HNF4 counter	PRMT1 inh conf	others
O=C1C2C3C=CC(CO)(O3)C2C(=O)N1c1ccc(-c2ccccc2)cc1 (stereo not drawn)	.	.	6	.	.	0	.	.	.
Cc1ccc(NC(=O)CSc2nnc(-c3ccco3)c(-c3ccco3)n2)cc1	41*	37*	99*	27*	16	5	94*	65*	77*
CC(C)C(=O)N(c1cc2sc(=O)oc2c2ccccc12)S(=O)(=O)c1cccs1	77*	81*	-17	68*	6	2	9	75*	22*	rCAG bind conf=48*;dCAG dye counter=23*
COC1=C(OC)C(=O)C(Sc2ccc3ccccc3c2)=CC1=O	6	95*	.	81*	-5	.	72*	104*	94*
CCOC(=O)c1c(N)sc(C(N)=O)c1C	2	-2	-1	6	11	2	.	.	.
COc1ccc(NC(=O)/C=C/c2ccc(C)o2)cc1S(=O)(=O)N1CCOCC1	24	45*	1	23*	13	3	16	17*	30*
C[C@@H]1COc2cccc(NCCCN3CCOCC3)c2S(=O)(=O)N1	1	3	.	.	.	.	.	.	.
Cc1[nH]n(-c2ccccc2)c(=O)c1C=NC1CCCCCC1	-6	2	.	1	1	-5	.	.	.
Cc1ccc(-c2nn(-c3ccccc3)cc2CN(Cc2ccccc2)C(=O)c2ccco2)o1	6	39*	5	38*	6	2	15	21*	19
Cc1ccc(S(=O)(=O)Nc2cc3c(C(=O)O)c(C)oc3c3ccccc23)c(C)c1	24	2	1	0	-1	-2	.	.	.
Cc1ccc(Cc2c(-c3ccco3)nc3c(C)cc(Br)cn23)cc1	30	33*	.	64*	.	.	48*	66*	18
O=C(Nc1nc(-c2ccco2)c(-c2ccco2)s1)C1CCC1	37*	35*	-11	36*	10	1	13	46*	19	rCAG bind conf=21;dCAG dye counter=11*
C[C@H](O)[C@@H]1C(=O)N2CCc3c([nH]c4cccc(-c5ccccc5)c34)[C@@H]2C[C@@H]1N(C)C(=O)C1CCCCC1	6	-1	.	.	.	.	.	.	.
COc1ccc(OC)c2cc3ccccc3cc12	5	29*	.	48*	8	.	67*	12	70*
CCC[C@@H](CN1CCC[C@H]1CN1C(N)=NC[C@H]1CC(C)C)N1C[C@@H]([C@H](C)CC)N(CCc2ccc(Cl)c(Cl)c2)C1=N	9	-1	.	20	-4	.	.	.	.
CCCN1C(=O)S/C(=C\c2ccc(N3CCOCC3)o2)C1=O	10	26*	86*	74*	17	-29	54*	109*	-72
CCc1nc2c(OCC(=O)c3ccc(F)cc3)cccn2c1N(C)C(=O)C(C)C	2	3	.	-2	.	.	.	.	.
O=C(Cc1ccccc1)Nc1cccc(N2C(=O)C=CC2=O)c1	8	96*	17	29*	-18	-6	47*	107*	95*
COC(=O)c1ccc2nc(-c3ccco3)c(Cc3ccccc3C(F)(F)F)n2c1	22	34*	.	52*	.	.	24*	66*	16
COC(=O)[C@H]1C[C@H](OC(=O)NC2CC2)[C@@]2(O)CN(S(=O)(=O)c3ccc(C)cc3)CC2[C@H]1C(=O)OC (stereo partly drawn)	0	5	.	-1	.	.	.	.	.
CN1C2C=CC(=O)C1C1C(=O)N(c3ccccc3)C(=O)C12 (stereo not drawn)	1	28*	.	44*	.	.	42*	44*	2
NS(=O)(=O)c1ccc(CCNC(=O)c2cc(-c3ccco3)nc3ccccc23)cc1	27	51*	11	25*	22	1	22*	22*	6
Cc1ccc(Cn2c(=S)[nH]c3ccc(N4CCOCC4)cc3c2=O)o1	17	69*	-12	31*	5	1	43*	91*	61*
O=C(O)Cc1c[nH]c2ccc(O)cc12	3	27*	16	38*	-2	4	7	39*	1
CCCCCCCCN1C(=O)[C@@H](CC(=O)NCC2CCCCC2)C[C@@]2(C(=O)OC)C1=C[C@H](C(C)C)O[C@@H]2C1CC1	17	1	.	.	.	.	.	.	.
SMILES	rCAG RNA binder	PRMT1 FP inh	ALR inh	ABHD5 PLIN5 PPI	Rtt109 Vps75	LANA-H2A inh	ABHD5-PLIN5 conf	HNF4 counter	PRMT1 inh conf	others
O=C(OCC(=O)N1N=C(c2ccc(Cl)cc2)CC1c1ccco1)c1cncc(Br)c1 (stereo not drawn)	26	34*	-2	35*	16	-3	76*	89*	5
Nc1[nH]c(C(=O)c2ccccc2)c(-c2ccccc2Cl)c1C(=O)NCCc1c[nH]c2ccccc12	10	-1	.	.	.	.	.	.	.
CC(C)[C@H]1/C(=C/C2CC2)N2C(=O)C[C@H](c3cccc(C(F)(F)F)c3)N=C2N1Cc1ccc2c(c1)OCO2	.	-5	.	.	.	.	.	.	.
N#C/C(=C/c1ccc(N2CCOCC2)o1)c1nc2ccccc2[nH]1	-29	38*	44	27*	-5	-51	32*	50*	-55
O=C(O)c1ccc2nc(-c3ccco3)c(-c3ccco3)nc2c1	42*	55*	.	27*	-3	.	82*	94*	67*	rCAG bind conf=47*;dCAG dye counter=12*
COC(=O)[C@]12C[C@H](CC(=O)NCCCN3CCCC3=O)C(=O)N(Cc3cccc4ccccc34)C1=C[C@H](COCc1ccccc1)O[C@@H]2C	7	13	.	.	.	.	.	.	.
CCOC(=O)CC[C@@]1(C(=O)OCC)C[C@@H](CC(=O)NCCCOC)C(=O)N2CCCC=C21	2	2	.	.	.	.	.	.	.
N#Cc1ccccc1NCCCN1CCC(C(O)(c2ccccc2)c2ccccc2)CC1	2	-5	.	.	.	.	.	.	.
Cc1cc(C)nc(N2N=C(C(C)(C)C)CC2=O)n1	-5	41*	-2	37*	14	1	7	26*	8
C=CCN(CC#Cc1ccccc1)Cc1ccc(OC)cc1OC	1	-4	.	.	.	.	.	.	.
CCCC(=O)NC1=C(Cl)C(=O)c2ccccc2C1=O	1	95*	.	48*	2	.	64*	101*	94*
